Measured values taken from PubChem BioAssay AID1159580 (chemical genetic matrix, 2015).
“And” between values parts separate entries of the source, which are not always exact repeats. Equal entries are not always repeated. Out of some 5,500 compounds screened, about 2,000 (36%) were called active. Roughly 18% stayed inconclusive and do not appear here. No stated cut-off is given here; in the data, active means normalized growth mostly below about 0.91 (no sharp cut-off); inconclusive means no clear call, values can overlap the other calls; inactive means mostly above about 0.92. The list shows a part of the results.

Assay: chemical genetic growth profiling, strain panel (AID 1159580);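 further: tested at 20 µM; growth read once vehicle control cultures reached saturation at 30 °C; 1 = growth at the plate median or of vehicle wells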
Conditions: growth OD

Measured: normalized growth

NC(=O)CN1CCCC1=O
inactive: S. cerevisiae deletion strains, locus YKL009W, strain mrt4, stronger effect = lower value 1.01 | S. cerevisiae deletion strains, locus YKL068W, stronger effect = lower value 1 | S. cerevisiae deletion strains, locus YKL085W, strain MDH1 (second series), stronger effect = lower value 1.02 | S. cerevisiae deletion strains, locus YKL085W, strain MDH1, stronger effect = lower value 1.02 | S. cerevisiae deletion strains, locus YKL160W, strain elf1, stronger effect = lower value 0.967 | S. cerevisiae deletion strains, locus YKL190W, strain CNB1, stronger effect = lower value 1 | S. cerevisiae deletion strains, locus YKR001C, strain vps1, stronger effect = lower value 1.01 | S. cerevisiae deletion strains, locus YKR026C, strain gcn3, stronger effect = lower value 0.992 | S. cerevisiae deletion strains, locus YKR091W, strain srl3, stronger effect = lower value 0.995 | S. cerevisiae deletion strains, locus YLL001W, strain dnm1, stronger effect = lower value 0.958 | S. cerevisiae deletion strains, locus YLL026W, stronger effect = lower value 0.999 | S. cerevisiae deletion strains, locus YLL041C, strain sdh2, stronger effect = lower value 0.992 | S. cerevisiae deletion strains, locus YLR027C, strain aat2, stronger effect = lower value 0.999 | S. cerevisiae deletion strains, locus YLR039C, strain RIC1, stronger effect = lower value 1.01 | S. cerevisiae deletion strains, locus YLR058C, strain SHM2, stronger effect = lower value 1.01 | S. cerevisiae deletion strains, locus YLR102C, strain apc9, stronger effect = lower value 1.01 | S. cerevisiae deletion strains, locus YLR113W, strain HOG1, stronger effect = lower value 0.954 | S. cerevisiae deletion strains, locus YLR221C, strain rsa3, stronger effect = lower value 0.989 | S. cerevisiae deletion strains, locus YLR258W, strain gsy2, stronger effect = lower value 0.99 | S. cerevisiae deletion strains, locus YLR262C, strain YPT6 (second series), stronger effect = lower value 0.987 | S. cerevisiae deletion strains, locus YLR262C, strain YPT6, stronger effect = lower value 1.02 | S. cerevisiae deletion strains, locus YLR268W, strain sec22, stronger effect = lower value 1.01 | S. cerevisiae deletion strains, locus YLR320W, strain mms22, stronger effect = lower value 0.958 | S. cerevisiae deletion strains, locus YLR330W, strain CHS5, stronger effect = lower value 0.996 | S. cerevisiae deletion strains, locus YLR342W, strain FKS1 (second series), stronger effect = lower value 1.02 | S. cerevisiae deletion strains, locus YLR342W, strain FKS1, stronger effect = lower value 0.98 | S. cerevisiae deletion strains, locus YLR357W, strain rsc2, stronger effect = lower value 0.977 | S. cerevisiae deletion strains, locus YLR370C, strain arc18, stronger effect = lower value 0.99 | S. cerevisiae deletion strains, locus YLR371W, strain rom2, stronger effect = lower value 1.01 | S. cerevisiae deletion strains, locus YLR384C, strain iki3, stronger effect = lower value 0.977 | S. cerevisiae deletion strains, locus YLR418C, strain cdc73, stronger effect = lower value 1.01 | S. cerevisiae deletion strains, locus YML016C, strain PPZ1, stronger effect = lower value 0.999 | S. cerevisiae deletion strains, locus YML032C, strain rad52, stronger effect = lower value 1.01 | S. cerevisiae deletion strains, locus YML120C, strain ndi1, stronger effect = lower value 0.983 | S. cerevisiae deletion strains, locus YML124C, strain tub3, stronger effect = lower value 1.01 | S. cerevisiae deletion strains, locus YMR058W, strain fet3, stronger effect = lower value 0.988 | S. cerevisiae deletion strains, locus YMR078C, strain ctf18, stronger effect = lower value 1 | S. cerevisiae deletion strains, locus YMR125W, strain sto1, stronger effect = lower value 0.996 | S. cerevisiae deletion strains, locus YMR129W, stronger effect = lower value 1 | S. cerevisiae deletion strains, locus YMR205C, strain PFK2, stronger effect = lower value 0.973 | S. cerevisiae deletion strains, locus YMR223W, strain ubp8, stronger effect = lower value 1.01 | S. cerevisiae deletion strains, locus YMR231W, strain pep5, stronger effect = lower value 0.997 | S. cerevisiae deletion strains, locus YMR263W, strain SAP30, stronger effect = lower value 0.993 | S. cerevisiae deletion strains, locus YMR307W, strain GAS1, stronger effect = lower value 1.06 | S. cerevisiae deletion strains, locus YNL067W, strain RPL9B, stronger effect = lower value 1.01 | S. cerevisiae deletion strains, locus YNL071W, strain lat1, stronger effect = lower value 0.991 | S. cerevisiae deletion strains, locus YNL128W, strain TEP1, stronger effect = lower value 1.05 | S. cerevisiae deletion strains, locus YNL153C, strain GIM3, stronger effect = lower value 0.979 and 1.17 | S. cerevisiae deletion strains, locus YNL175C, strain NOP13, stronger effect = lower value 0.997 | S. cerevisiae deletion strains, locus YNL183C, strain NPR1, stronger effect = lower value 0.915 | S. cerevisiae deletion strains, locus YNL197C, strain WHI3, stronger effect = lower value 1.01 | S. cerevisiae deletion strains, locus YNL209W, strain ssb2, stronger effect = lower value 0.998 | S. cerevisiae deletion strains, locus YNL224C, strain SQS1, stronger effect = lower value 0.995 | S. cerevisiae deletion strains, locus YNL233W, strain BNI4, stronger effect = lower value 0.985 | S. cerevisiae deletion strains, locus YNL248C, strain rpa49, stronger effect = lower value 0.982 | S. cerevisiae deletion strains, locus YNL250W, strain rad50, stronger effect = lower value 1 | S. cerevisiae deletion strains, locus YNL271C, strain bni1, stronger effect = lower value 1.01 | S. cerevisiae deletion strains, locus YNL298W, strain CLA4, stronger effect = lower value 1.03 | S. cerevisiae deletion strains, locus YNL307C, strain MCK1, stronger effect = lower value 1.03 | S. cerevisiae deletion strains, locus YNL322C, strain KRE1 (second series), stronger effect = lower value 0.992 | S. cerevisiae deletion strains, locus YNL322C, strain KRE1, stronger effect = lower value 1 | S. cerevisiae deletion strains, locus YNR049C, strain mso1, stronger effect = lower value 0.99 | S. cerevisiae deletion strains, locus YNR052C, strain pop2, stronger effect = lower value 1.01 | S. cerevisiae deletion strains, locus YOL006C, strain TOP1, stronger effect = lower value 1.04 | S. cerevisiae deletion strains, locus YOL012C, strain htz1 0.826 | S. cerevisiae deletion strains, locus YOL147C, strain pex11, stronger effect = lower value 1.01 | S. cerevisiae deletion strains, locus YOR001W, strain rrp6, stronger effect = lower value 1.01 | S. cerevisiae deletion strains, locus YOR061W, strain CKA2, stronger effect = lower value 1.01 | S. cerevisiae deletion strains, locus YOR069W, strain VPS5, stronger effect = lower value 1.01 | S. cerevisiae deletion strains, locus YOR070C, strain gyp1, stronger effect = lower value 0.993 | S. cerevisiae deletion strains, locus YOR080W, strain dia2, stronger effect = lower value 0.994 | S. cerevisiae deletion strains, locus YOR083W, strain WHI5 (second series), stronger effect = lower value 0.99 | S. cerevisiae deletion strains, locus YOR083W, strain WHI5, stronger effect = lower value 0.968 | S. cerevisiae deletion strains, locus YOR106W, strain vam3, stronger effect = lower value 0.967 | S. cerevisiae deletion strains, locus YOR136W, strain idh2, stronger effect = lower value 1 | S. cerevisiae deletion strains, locus YOR144C, strain elg1, stronger effect = lower value 0.998 | S. cerevisiae deletion strains, locus YOR184W, strain ser1, stronger effect = lower value 1 | S. cerevisiae deletion strains, locus YOR231W, strain MKK1, stronger effect = lower value 0.984 | S. cerevisiae deletion strains, locus YOR265W, strain rbl2, stronger effect = lower value 0.992 | S. cerevisiae deletion strains, locus YOR270C, strain vph1, stronger effect = lower value 0.97 | S. cerevisiae deletion strains, locus YOR290C, strain snf2, stronger effect = lower value 0.99 | S. cerevisiae deletion strains, locus YOR316C, strain cot1, stronger effect = lower value 1.02 | S. cerevisiae deletion strains, locus YPL051W, strain arl3, stronger effect = lower value 0.99 | S. cerevisiae deletion strains, locus YPL055C, strain LGE1, stronger effect = lower value 0.968 | S. cerevisiae deletion strains, locus YPL078C, strain atp4, stronger effect = lower value 0.979 | S. cerevisiae deletion strains, locus YPL106C, strain sse1, stronger effect = lower value 0.958 | S. cerevisiae deletion strains, locus YPL240C, strain hsp82, stronger effect = lower value 0.999 | S. cerevisiae deletion strains, locus YPL241C, strain CIN2, stronger effect = lower value 1.01 and 1 | S. cerevisiae deletion strains, locus YPL256C, strain CLN2, stronger effect = lower value 0.979 | S. cerevisiae deletion strains, locus YPR119W, strain clb2, stronger effect = lower value 1 | S. cerevisiae deletion strains, locus YPR141C, strain kar3, stronger effect = lower value 1.01 | S. cerevisiae deletion strains, locus YPR163C, strain tif3, stronger effect = lower value 1.01 | S. cerevisiae deletion strains, locus YPR167C, strain met16, stronger effect = lower value 1 | S. cerevisiae deletion strains, strain wtn01, stronger effect = lower value 1.01 | S. cerevisiae strains, strain wild type, stronger effect = lower value 1
